Records with an inconclusive call do not appear. Active and inactive are the calls of the source. Unless noted, the rule behind the calls is not given here.
Legend:
[1] = rapamycin-like changes in RPL19A-GFP expression – cell-based, S. cerevisiae, multiplex flow cytometry, primary screen (AID 1862; in the data active = percent of DMSO control GFP below about 86%;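 note: lower values mimic rapamycin by blocking the RPL19A rise seen in DMSO cells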); details: S. cerevisiae RPL19A-GFP strain, flow cytometry fluorescence, 3 h; at 10 µM; stronger effect = lower value
[2] = TOR pathway GLN3 branch reporter MEP2-GFP changes – S. cerevisiae, multiplex flow cytometry, primary screen (AID 1867;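 active = GFP response, as percent of the DMSO control, above the screen-wide mean plus 3 SD, about 139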;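 note: median GFP channel fluorescence of barcode-gated MEP2-GFP cells measured by flow cytometry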); details: S. cerevisiae MEP2-GFP strain, 3 h, at 10 µM, stronger effect = higher value
[3] = TOR pathway RTG branch CIT2 reporter changes – S. cerevisiae, GFP fusion, multiplex flow cytometry, primary screen (AID 1870;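 active = percent response above a set limit, the screen-wide mean plus 3 SD, cut at about 130% in these data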;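 note: barcoded CIT2-GFP strain pooled with four other GFP strains with rapamycin as positive control; median GFP fluorescence per well over plate mean of DMSO wells so 100% = DMSO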); details: S. cerevisiae CIT2-GFP expression, 3 h, at 10 µM, stronger effect = higher value
[4] = TOR pathway LAP4-GFP level changes – S. cerevisiae, multiplex flow cytometry, primary screen (AID 1873;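 active = GFP signal, as percent of the solvent control, above the screen mean plus 3 SD, about 149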); details: S. cerevisiae LAP4-GFP expression, 3 h, at 10 µM, stronger effect = higher value
[5] = yeast AGP1-GFP level changes, GLN3 branch – cell-based, multiplex flow cytometry, S. cerevisiae, primary screen (AID 1887;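 active = GFP signal above the screen-wide mean plus 3 SD, that is over about 124.5% of the solvent control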;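 note: AGP1-GFP fusion strain of S. cerevisiae within a five-strain barcoded multiplex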); details: 3 h, at 10 µM, stronger effect = higher value
[6] = reduced mouse 2C T cell binding to pMHC/ICAM-1 vesicles – MLPCN validation set, flow cytometry, LFA-1/ICAM-1 modulator project, pilot screen (AID 2523;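 active = response below a set limit, under 55% cells CD8-positive and vesicle-bound, and CD8 cells' 90th-percentile brightness under 279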;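 for vesicle binding response: mean PE anti-B7-1 fluorescence of CD8+ cells relative to row control; 100% = QL9-loaded vesicles with DMSO vehicle in the same plate row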); details: 2C mouse CD8+ T cells, at 7 µM, stronger effect = lower value; double positive events: measured here: CD8+/vesicle+ event percentage
[7] = molecular target: Integrin beta-1 (Homo sapiens) + Integrin alpha-4 (Homo sapiens) (UniProt P13612+P05556); assay: alpha4beta1 integrin LIBS antibody binding reduction – U937 cells, HUTS-21 mAb, flow cytometry, validation set, VLA-4 allosteric modulator project, pilot screen (AID 2674;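 active = inhibition above 50%, about 3 SD of the validation set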;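 note: antibody binding induced by the VLA-4 ligand LDV present at three times its Kd; 0% = LDV ligand with antibody and no compound and 100% = antibody without LDV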); details: HUTS-21 LIBS mAb binding, at 6.7 µM, stronger effect = higher value
Sequence of Integrin beta-1 (Homo sapiens) + Integrin alpha-4 (Homo sapiens) (P05556 whole entry, looked up): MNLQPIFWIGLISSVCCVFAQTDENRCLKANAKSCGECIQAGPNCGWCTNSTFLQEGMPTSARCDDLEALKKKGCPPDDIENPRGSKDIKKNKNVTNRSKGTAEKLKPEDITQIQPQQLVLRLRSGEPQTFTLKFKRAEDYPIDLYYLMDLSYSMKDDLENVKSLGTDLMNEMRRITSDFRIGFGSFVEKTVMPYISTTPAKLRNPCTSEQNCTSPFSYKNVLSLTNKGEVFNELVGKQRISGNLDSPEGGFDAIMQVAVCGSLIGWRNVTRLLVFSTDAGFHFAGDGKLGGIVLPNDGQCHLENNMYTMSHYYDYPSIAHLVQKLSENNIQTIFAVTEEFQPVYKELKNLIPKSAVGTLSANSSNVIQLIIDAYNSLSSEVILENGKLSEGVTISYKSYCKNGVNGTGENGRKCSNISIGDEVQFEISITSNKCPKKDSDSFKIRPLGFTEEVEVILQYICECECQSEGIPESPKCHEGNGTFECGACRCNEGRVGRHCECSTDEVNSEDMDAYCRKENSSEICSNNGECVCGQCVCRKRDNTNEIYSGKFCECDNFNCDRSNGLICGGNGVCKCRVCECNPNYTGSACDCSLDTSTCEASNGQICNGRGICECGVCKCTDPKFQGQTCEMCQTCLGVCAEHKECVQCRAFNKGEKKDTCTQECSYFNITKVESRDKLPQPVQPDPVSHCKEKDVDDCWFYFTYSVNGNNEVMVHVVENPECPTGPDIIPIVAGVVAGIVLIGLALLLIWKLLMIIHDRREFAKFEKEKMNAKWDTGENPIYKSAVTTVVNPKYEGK
Sequence of Integrin beta-1 (Homo sapiens) + Integrin alpha-4 (Homo sapiens) (P13612 whole entry, looked up): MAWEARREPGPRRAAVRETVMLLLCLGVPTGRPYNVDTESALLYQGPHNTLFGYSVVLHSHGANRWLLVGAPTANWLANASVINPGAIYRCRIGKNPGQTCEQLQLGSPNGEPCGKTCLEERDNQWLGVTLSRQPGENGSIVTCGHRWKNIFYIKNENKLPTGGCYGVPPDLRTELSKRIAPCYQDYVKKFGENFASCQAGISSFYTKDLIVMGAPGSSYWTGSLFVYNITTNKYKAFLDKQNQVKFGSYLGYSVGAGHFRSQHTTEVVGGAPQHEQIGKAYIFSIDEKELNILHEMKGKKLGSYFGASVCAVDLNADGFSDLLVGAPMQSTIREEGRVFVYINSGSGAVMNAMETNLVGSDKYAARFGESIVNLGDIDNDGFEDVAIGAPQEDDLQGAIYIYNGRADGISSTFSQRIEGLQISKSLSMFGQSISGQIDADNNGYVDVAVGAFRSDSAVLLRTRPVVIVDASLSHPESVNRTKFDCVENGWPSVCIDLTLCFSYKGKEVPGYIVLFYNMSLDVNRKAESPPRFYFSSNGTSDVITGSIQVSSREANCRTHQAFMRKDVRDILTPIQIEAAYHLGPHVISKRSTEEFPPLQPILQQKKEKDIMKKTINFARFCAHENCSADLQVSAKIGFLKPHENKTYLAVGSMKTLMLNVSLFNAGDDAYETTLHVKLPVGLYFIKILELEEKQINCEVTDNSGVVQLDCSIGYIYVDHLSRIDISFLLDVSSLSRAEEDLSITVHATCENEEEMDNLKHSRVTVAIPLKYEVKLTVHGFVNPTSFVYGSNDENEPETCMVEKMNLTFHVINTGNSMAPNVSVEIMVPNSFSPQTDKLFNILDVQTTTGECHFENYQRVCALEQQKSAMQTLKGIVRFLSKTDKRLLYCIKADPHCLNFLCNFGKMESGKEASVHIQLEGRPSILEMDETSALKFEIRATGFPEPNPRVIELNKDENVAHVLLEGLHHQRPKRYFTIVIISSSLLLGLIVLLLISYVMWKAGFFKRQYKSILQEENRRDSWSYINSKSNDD

[8] = calorie-restriction mimetic ROS inhibitors, yeast – validation compound set, pilot screen (AID 2706;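 active = superoxide response below 65% of plate, a cut near 3 SD across the whole screen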;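 note: yeast exposed to compound for one week at 30 degrees C before staining; 100% = mean of all compound wells on the same plate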); details: S. cerevisiae aging, superoxide DHE fluorescence; at 10 µM; stronger effect = lower value
[9] = molecular target: Beta-adrenergic receptor kinase 1 (Homo sapiens) (UniProt P25098); assay: GRK2 binders displacing RNA aptamer, biochemical, validation, human GRK2, bead flow cytometry (AID 488806;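 active = aptamer binding inhibition above 30%, about 3 SD of noise from non-fluorescent compounds; inactive = inhibition at or below 30%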); details: bead-bound GRK2, FAM-aptamer displacement, at 10 µM, stronger effect = higher value
[10] = molecular target: Beta-2 adrenergic receptor (Homo sapiens) (UniProt P07550); assay: agonist-induced loss of surface beta2AR – cell-based, FAP fluorogen, flow cytometry, validation set, pilot screen (AID 504459;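 active = percent response above 42, roughly 3 SD of non-fluorescent test compounds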;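 note: agonist-driven loss of surface beta2AR via internalization measured by FAP dye flow cytometry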); details: Am2.2-beta2AR cells, at 10 µM, stronger effect = higher value
Sequence of Beta-2 adrenergic receptor (Homo sapiens) (P07550 whole entry, looked up): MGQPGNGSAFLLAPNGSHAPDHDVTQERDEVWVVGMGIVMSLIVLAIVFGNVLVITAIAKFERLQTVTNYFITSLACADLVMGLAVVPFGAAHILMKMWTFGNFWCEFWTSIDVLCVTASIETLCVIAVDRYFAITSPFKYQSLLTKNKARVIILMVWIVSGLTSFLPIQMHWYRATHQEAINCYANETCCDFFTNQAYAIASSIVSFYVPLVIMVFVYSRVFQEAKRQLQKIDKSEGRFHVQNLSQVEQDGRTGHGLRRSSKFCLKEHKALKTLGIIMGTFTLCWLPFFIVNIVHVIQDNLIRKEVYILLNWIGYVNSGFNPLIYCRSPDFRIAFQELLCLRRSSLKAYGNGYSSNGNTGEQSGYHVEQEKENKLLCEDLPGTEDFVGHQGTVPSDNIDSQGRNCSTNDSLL

[11] = molecular target: AP-2 complex subunit beta (Homo sapiens) (UniProt P63010); assay: beta-arrestin/AP2 interaction blockers – biochemical, validation set, GST-AP2 beads, flow cytometry, pilot screen (AID 504541;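 active = inhibition above 54%, about 3 SD of non-fluorescent compounds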;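 note: AP2 carries R879A mutation and is captured from E. coli lysate; bead-bound FITC arrestin peptide fluorescence measuring arrestin peptide binding to AP2; 0% = DMSO wells and 100% = excess unlabeled arrestin peptide control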); details: FITC arrestin peptide, at 10 µM, stronger effect = higher value
Sequence of AP-2 complex subunit beta (Homo sapiens) (P63010 whole entry, looked up, one chain of several): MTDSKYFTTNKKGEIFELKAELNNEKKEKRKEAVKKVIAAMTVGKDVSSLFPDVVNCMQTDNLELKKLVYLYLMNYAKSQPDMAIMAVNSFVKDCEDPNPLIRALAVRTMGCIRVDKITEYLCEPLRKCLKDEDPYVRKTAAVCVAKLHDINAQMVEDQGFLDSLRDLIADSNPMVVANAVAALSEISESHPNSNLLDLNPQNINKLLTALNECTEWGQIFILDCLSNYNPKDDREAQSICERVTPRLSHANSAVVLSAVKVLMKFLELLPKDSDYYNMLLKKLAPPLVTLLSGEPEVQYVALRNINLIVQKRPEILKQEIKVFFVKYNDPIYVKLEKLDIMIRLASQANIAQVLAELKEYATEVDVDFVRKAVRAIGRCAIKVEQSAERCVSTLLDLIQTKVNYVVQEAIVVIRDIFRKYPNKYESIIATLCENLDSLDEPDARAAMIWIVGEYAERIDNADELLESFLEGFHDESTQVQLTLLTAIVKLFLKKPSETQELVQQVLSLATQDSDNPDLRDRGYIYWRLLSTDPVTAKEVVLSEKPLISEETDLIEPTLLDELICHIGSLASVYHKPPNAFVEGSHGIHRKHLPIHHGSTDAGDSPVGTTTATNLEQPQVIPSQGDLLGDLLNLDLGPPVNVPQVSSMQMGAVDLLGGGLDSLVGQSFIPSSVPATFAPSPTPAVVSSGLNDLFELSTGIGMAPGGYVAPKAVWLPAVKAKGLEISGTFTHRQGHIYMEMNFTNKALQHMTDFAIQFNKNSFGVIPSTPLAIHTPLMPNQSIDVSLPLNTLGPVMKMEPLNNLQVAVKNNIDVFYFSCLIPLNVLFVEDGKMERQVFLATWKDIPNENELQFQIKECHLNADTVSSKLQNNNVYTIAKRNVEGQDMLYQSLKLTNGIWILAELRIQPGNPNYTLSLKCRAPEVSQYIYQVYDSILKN

[12] = cytosolic pH regulators acting via V-ATPase – S. cerevisiae, pHLuorin, HTS validation (AID 504600; in the data active = response above about 15%;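 note: plate controls were DMSO for no effect and reference compound for full effect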); details: V-ATPase proton transport, at 10 µM, stronger effect = higher value
[13] = test system: anti-desmoglein-3 scFv antibody binding to human DSG3; assay: blockers of pathogenic pemphigus antibody–desmoglein-3 binding – biochemical, validation compound set, bead-based, flow cytometry, pilot screen (AID 588368;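 active = binding below the plate cutoff, the plate median minus 3 SD, with a reading above zero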;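 note: signal is the median channel fluorescence of bead-bound GFP antibody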); details: Protein G beads, DSG3-Fc, scFv-GFP binding, at 10 µM, stronger effect = lower value
[14] = test system: Botulinum neurotoxin type F light chain protease (Clostridium botulinum); assay: Clostridium botulinum type F light chain protease inhibitors, microsphere substrate cleavage, validation (AID 588459); details: multiplex microsphere protease substrate cleavage assay, flow cytometry; at 10 µM; stronger effect = higher value
[15] = molecular target: Botulinum neurotoxin type A (Clostridium botulinum) (UniProt P0DPI0); assay: BoNT/A light chain protease inhibitors, biochemical, multiplex microsphere flow cytometry, validation set (AID 588460); details: at 10 µM, stronger effect = higher value
[16] = molecular target: Lethal factor (Bacillus anthracis) (UniProt P15917); assay: Bacillus anthracis lethal factor inhibition, microsphere flow cytometry protease assay, validation at 10 µM (AID 588461); details: multiplex microsphere protease cleavage assay, stronger effect = higher value
Sequence of Lethal factor (Bacillus anthracis) (P15917 whole entry, looked up): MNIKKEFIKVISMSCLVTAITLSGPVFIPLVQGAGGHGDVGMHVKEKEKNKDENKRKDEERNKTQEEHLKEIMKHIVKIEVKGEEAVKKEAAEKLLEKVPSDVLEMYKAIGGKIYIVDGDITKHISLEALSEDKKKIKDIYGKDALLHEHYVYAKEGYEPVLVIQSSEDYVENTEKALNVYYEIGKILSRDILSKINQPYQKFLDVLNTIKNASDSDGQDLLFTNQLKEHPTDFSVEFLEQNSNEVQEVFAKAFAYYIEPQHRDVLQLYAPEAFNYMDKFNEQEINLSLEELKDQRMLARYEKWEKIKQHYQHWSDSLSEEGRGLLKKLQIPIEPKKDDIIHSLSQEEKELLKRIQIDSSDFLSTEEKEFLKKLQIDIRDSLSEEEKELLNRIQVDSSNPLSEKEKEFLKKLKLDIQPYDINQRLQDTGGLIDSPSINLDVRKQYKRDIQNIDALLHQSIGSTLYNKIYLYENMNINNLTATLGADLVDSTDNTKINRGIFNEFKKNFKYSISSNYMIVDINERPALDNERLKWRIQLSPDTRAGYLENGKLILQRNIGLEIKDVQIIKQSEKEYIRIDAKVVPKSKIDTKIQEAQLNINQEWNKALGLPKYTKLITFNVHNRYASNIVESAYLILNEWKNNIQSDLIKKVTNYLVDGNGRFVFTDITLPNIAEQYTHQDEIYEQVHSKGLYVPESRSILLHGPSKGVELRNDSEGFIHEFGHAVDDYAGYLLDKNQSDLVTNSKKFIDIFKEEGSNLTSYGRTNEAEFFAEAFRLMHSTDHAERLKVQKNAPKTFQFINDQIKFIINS

[17] = Nile Red efflux blockade in pump-expressing yeast – validation compound set, multiplex, phenotypic, pilot screen (AID 588506;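 active = efflux inhibition above 0.42, the validation set average plus 4 SD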;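 note: Nile Red retained in cells so higher fluorescence means more efflux inhibition; 0 = negative control wells and 1 = enniatin B 25 µM full block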); details: S. cerevisiae pump-expressing triplex, Nile Red efflux flow cytometry; at 10 µM; stronger effect = higher value
[18] = molecular target: ATP-binding cassette sub-family B member 6 (Homo sapiens) (UniProt Q9NP58); assay: blockers of ABCB6-driven porphyrin uptake – K562-ABCB6 cells, flow cytometry, validation set, pilot screen (AID 588550;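 active = inhibition above the screen-wide mean plus 3 SD, about 51%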;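 note: 0% = DMSO wells and 100% = benzethonium chloride 70 µM positive control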); details: K562-ABCB6 porphyrin accumulation, 1 h, at 10 µM, stronger effect = higher value
Sequence of ATP-binding cassette sub-family B member 6 (Homo sapiens) (Q9NP58 whole entry, looked up): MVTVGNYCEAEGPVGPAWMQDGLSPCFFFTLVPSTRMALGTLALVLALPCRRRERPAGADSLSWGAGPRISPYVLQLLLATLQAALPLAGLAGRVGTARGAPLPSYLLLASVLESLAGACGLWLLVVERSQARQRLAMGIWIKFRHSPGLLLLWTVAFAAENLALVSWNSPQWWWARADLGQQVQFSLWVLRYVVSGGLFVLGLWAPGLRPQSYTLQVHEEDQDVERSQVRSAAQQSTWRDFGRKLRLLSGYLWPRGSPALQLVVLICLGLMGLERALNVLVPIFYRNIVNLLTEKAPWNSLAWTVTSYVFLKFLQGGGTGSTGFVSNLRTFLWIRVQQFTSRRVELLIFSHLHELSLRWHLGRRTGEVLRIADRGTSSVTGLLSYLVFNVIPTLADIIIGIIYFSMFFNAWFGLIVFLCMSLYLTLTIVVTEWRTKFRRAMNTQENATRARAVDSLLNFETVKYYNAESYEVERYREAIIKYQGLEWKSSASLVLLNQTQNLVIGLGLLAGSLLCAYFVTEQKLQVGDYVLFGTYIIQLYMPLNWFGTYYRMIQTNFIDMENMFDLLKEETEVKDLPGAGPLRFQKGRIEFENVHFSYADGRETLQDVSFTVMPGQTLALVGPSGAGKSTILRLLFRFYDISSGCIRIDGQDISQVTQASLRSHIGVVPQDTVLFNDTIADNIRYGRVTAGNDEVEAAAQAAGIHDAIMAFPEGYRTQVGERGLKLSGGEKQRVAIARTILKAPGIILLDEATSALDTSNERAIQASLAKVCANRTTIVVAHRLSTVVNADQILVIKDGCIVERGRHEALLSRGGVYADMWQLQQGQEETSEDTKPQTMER

[19] = AML differentiation inducers, ER-HoxA9 marrow cells – cell-based, GFP/MAC1 double positive, flow cytometry, validation set, primary screen (AID 588685;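 active = differentiation response of at least 50%, scaled between solvent and reference control, from cells with both markers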;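 note: compound exposure lasts four days before antibody staining and flow analysis; 0% = DMSO wells and 100% = 5 µM fulvestrant positive control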); details: stronger effect = higher value

| SMILES | percent of DMSO control GFP [1] | GFP response vs DMSO [2] | percent response of DMSO control [3] | GFP response vs DMSO [4] | GFP response, % of DMSO [5] | double positive events [6] [%] | vesicle binding response [6] | inhibition [7] | superoxide response (% of plate) [8] | aptamer binding inhibition [9] | response [10] | inhibition [11] | response [12] | binding (% of control) [13] | inhibition [14] | inhibition [15] | inhibition [16] | efflux inhibition (fraction of control) [17] | inhibition [18] | differentiation response [19] |
| --- | --- | --- | --- | --- | --- | --- | --- | --- | --- | --- | --- | --- | --- | --- | --- | --- | --- | --- | --- | --- |
| CC12CN3CC(C)(CN(C1)C3c1cccs1)C2=O (centres undefined) | 101% (inactive) | 99.3% (inactive) | 109% (inactive) | 97.3% (inactive) | 107% (inactive) | 63 | 181% (inactive) | -9.79% (inactive) | 102% (inactive) | 4% (inactive) | -0.2% (inactive) | -2.92% (inactive) | -1.09% (inactive) | 99.3% (inactive) | -2.3% (inactive) | -0.1% (inactive) | -4.2% (inactive) | 0.05 (inactive) | 6% (inactive) | -7.57% (inactive) |
| CC(C)C(=O)Nc1ccc(S(=O)(=O)N2CC3CC(C2)c2cccc(=O)n2C3)cc1 (centres undefined) | 97.4% (inactive) | 95.2% (inactive) | 104% (inactive) | 86.3% (inactive) | 93.1% (inactive) | 58.5 | 184% (inactive) | -5.89% (inactive) | 106% (inactive) | 3% (inactive) | -5.34% (inactive) | 10.6% (inactive) | -0.52% (inactive) | 100% (inactive) | 4.8% (inactive) | 0.5% (inactive) | 0.3% (inactive) | -0.24 (inactive) | 2% (inactive) | 13.6% (inactive) |
| O=C1NCCN2CCCC12 (centres undefined) | 100% (inactive) | 99.7% (inactive) | 102% (inactive) | 93.7% (inactive) | 102% (inactive) | 58.7 | 108% (inactive) | 12.3% (inactive) | 92.8% (inactive) | 0% (inactive) | 0.01% (inactive) | 4.79% (inactive) | 113% (active) | 101% (inactive) | -0.2% (inactive) | -0.6% (inactive) | 5.9% (inactive) | -0.09 (inactive) | 21% (inactive) | -11.9% (inactive) |
| C[C@]12CCC(=O)C=C1CC[C@@H]1[C@@H]2CC[C@]2(C)C(=O)CC[C@@H]12 | 97.6% (inactive) | 95.1% (inactive) | 80.3% (inactive) | 106% (inactive) | 84.2% (inactive) | 66.1 | 210% (inactive) | 1.62% (inactive) |  | 1% (inactive) | -0.98% (inactive) | -7.92% (inactive) | -1.25% (inactive) | 99.8% (inactive) | -2.7% (inactive) | -2.1% (inactive) | -3.5% (inactive) | 0.05 (inactive) | 9% (inactive) | 11% (inactive) |
| O=Cc1cn(Cc2ccc(F)cc2)c2ccccc12 | 97.8% (inactive) | 113% (inactive) | 90.1% (inactive) | 129% (inactive) | 102% (inactive) | 60.5 | 173% (inactive) | 2.3% (inactive) | 99.1% (inactive) | 1% (inactive) | 14.3% (inactive) | 49.4% (inactive) | -7.85% (inactive) | 97.2% (inactive) | 8.3% (inactive) | 3.1% (inactive) | 3.2% (inactive) | 0.12 (inactive) | 2% (inactive) | 93.6% (active) |
| O=S(=O)(c1ccc(F)cc1)N1CCCCC1c1cccnc1 (centres undefined) | 99% (inactive) | 102% (inactive) | 98.3% (inactive) | 112% (inactive) | 113% (inactive) | 62 | 202% (inactive) | -2.82% (inactive) | 99.7% (inactive) | -2% (inactive) | -9.47% (inactive) | -4.49% (inactive) | 2.55% (inactive) | 105% (inactive) | 0.1% (inactive) | 0.8% (inactive) | 3.2% (inactive) | 0.08 (inactive) | 3% (inactive) | -11.9% (inactive) |
| CCC1(c2ccccc2)C(=O)N(COC)C(=O)N(COC)C1=O | 102% (inactive) | 102% (inactive) | 103% (inactive) | 112% (inactive) | 112% (inactive) | 62.2 | 148% (inactive) | 10.8% (inactive) | 109% (inactive) | 2% (inactive) | -14.8% (inactive) | 10.8% (inactive) | -4.18% (inactive) | 102% (inactive) | 2% (inactive) | -0.2% (inactive) | 0.4% (inactive) | 0.12 (inactive) | 4% (inactive) | 3.88% (inactive) |
| CN1CCN(C(=O)OC2c3nccnc3C(=O)N2c2ccc(Cl)cn2)CC1 (centres undefined) | 99.9% (inactive) | 112% (inactive) | 92.9% (inactive) | 117% (inactive) | 106% (inactive) | 58.9 | 6590% (inactive) | 9.13% (inactive) | 111% (inactive) | 2% (inactive) | -5.78% (inactive) | 0.51% (inactive) | -1.22% (inactive) | 100% (inactive) | 4.3% (inactive) | -0.8% (inactive) | 1.7% (inactive) | -0.03 (inactive) | 5% (inactive) | -13.6% (inactive) |

Reference: PubChem BioAssay
